Source: PubChem BioAssay (Tox21)
Results filed as inconclusive are left out. Activity calls are given as the source filed them. Unless noted, calls come from the whole dose curve; as a rule, active = well fitted curve in the direction sought with a large enough effect in the repeat runs; inconclusive = weak or mixed curves; inactive = no such curve, though single readings can be large; an effect the other way counts as inactive or inconclusive.

Columns and labels:
[1] = biological target: Aryl hydrocarbon receptor (Homo sapiens) (UniProt P35869); assay: qHTS assay to identify small molecule that activate the aryl hydrocarbon receptor (AhR) signaling pathway (AID 743085); details: HepG2 AhR-luc (HG2L7.5c1), luciferase, 24 h; series mostly up to 70.3 µM;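 note: HG2L7.5c1 human HepG2 liver cells with stably integrated DRE-driven firefly reporter; nearly all actives have a fitted effect of over 15% in size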
How it was run: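 HepG2 cells stably carrying a 20-DRE firefly luciferase reporter (HG2L7.5c1) treated with compound for 24 hr at 37C. Luciferase read by ONE-Glo luminescence, with CellTiter-Fluor viability read first.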

[2] = biological target: Peroxisome proliferator-activated receptor gamma (Homo sapiens) (UniProt P37231); assay: qHTS assay to identify small molecule agonists of the peroxisome proliferator-activated receptor gamma (PPARg) signaling pathway (AID 743094; active = well fitted activation curve with a large enough effect in the signal ratio in the repeat runs, not every such curve was filed as active; the % refers to the signal ratio); details: HEK293H PPARg-UAS-bla, beta-lactamase FRET ratio, 17 h; series mostly up to 57 µM
How it was run: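 Compounds dissolved in DMSO were added to PPARg UAS-bla HEK293H cells for 17 h at 37C, and reporter expression was quantified by fluorescence intensity after 1 h with LiveBLAzer B/G FRET substrate.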

[3] = qHTS assay to identify small molecule antagonists of the peroxisome proliferator-activated receptor gamma (PPARg) signaling pathway - cell viability counter screen (AID 743194); details: PPARg-bla HEK293H viability, CellTiter-Glo luminescence, 17 h, co-treated with 50 nM rosiglitazone; series mostly up to 62.6 µM; note: nearly all actives have a fitted effect of over 55% in size
How it was run: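 Viability was measured as CellTiter-Glo luminescence in GeneBLAzer PPARg UAS-bla HEK293H cells. These cells had been exposed 17 h at 37 C to compounds together with rosiglitazone at 50 nM final, with the beta-lactamase readout taken in the same wells.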

[4] = qHTS assay for small molecule agonists of the antioxidant response element (ARE) signaling pathway (AID 743202; active = well fitted activation curve with a large enough effect in the signal ratio in the repeat runs, not every such curve was filed as active; the % refers to the signal ratio); details: HepG2 ARE-bla reporter, beta-lactamase FRET, 16 h; series mostly up to 73.3 µM
How it was run: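 Quantitative high-throughput format in HepG2 cells bearing an integrated ARE-beta-lactamase reporter. Compound exposure lasted 16 h at 37 C, and fluorescence was read 2 h after adding LiveBLAzer B/G substrate at room temperature.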

[5] = qHTS assay for small molecule agonists of the antioxidant response element (ARE) signaling pathway - cell viability counter screen (AID 743203; calls by dose curve; note: nearly all actives have a fitted effect of over 55% in size); details: ARE-bla HepG2 viability, CellTiter-Glo luminescence, 16 h; series mostly up to 73.3 µM
How it was run: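 Following 16 hrs of compound treatment at 37C, HepG2 cells with an ARE-controlled beta-lactamase gene were lysed with CellTiter-Glo. Luminescence was read after 30 min at room temperature.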

[6] = qHTS assay for small molecule activators of the heat shock response signaling pathway - cell viability counter screen (AID 743209); details: HSE-bla HeLa viability, CellTiter-Glo luminescence, 5 h; series mostly up to 62.6 µM; note: nearly all actives have a fitted effect of over 50% in size
How it was run: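 Readout: CellTiter-Glo luminescence, 30 min at room temperature. System: HSE-bla HeLa cells, 1500/well, plated overnight. Treatment: compounds in DMSO, 5 h at 37 C.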

[7] = qHTS assay for small molecule activators of the heat shock response signaling pathway (AID 743210; active = well fitted activation curve with a large enough effect in the signal ratio in the repeat runs, with a control signal flat, not every such curve was filed as active; the % refers to the signal ratio;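 note: HeLa cells with beta-lactamase reporter driven by heat shock elements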); details: HeLa HSE-bla reporter, beta-lactamase ratio, 5 h; series mostly up to 62.6 µM
How it was run: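 HeLa HSE-bla cells, overnight plating; cpd in DMSO 5 h, 37 C; LiveBLAzer B/G FRET substrate 2.5 h RT; fluorescence intensity read.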

[8] = qHTS assay to identify small molecule agonists of the peroxisome proliferator-activated receptor delta (PPARd) signaling pathway - cell viability counter screen (AID 743211); details: PPARd-bla HEK293H viability, CellTiter-Glo luminescence, 17 h; series mostly up to 62.6 µM; note: nearly all actives have a fitted effect of over 55% in size
How it was run: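 PPARd-bla HEK293H cells (3000/well) were pre-incubated 5 h at 37 C, then exposed to compound for 17 h at 37 C. After 2 h with LiveBLAzer substrate, CellTiter-Glo was added to the same wells; luminescence read after 30 min at room temperature.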

[9] = biological target: Peroxisome proliferator-activated receptor delta (Homo sapiens) (UniProt Q03181); assay: qHTS assay to identify small molecule agonists of the peroxisome proliferator-activated receptor delta (PPARd) signaling pathway (AID 743212; calls by dose curve); details: HEK293H PPARd-UAS-bla, beta-lactamase FRET ratio, 17 h; series mostly up to 62.6 µM
How it was run: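 HEK293H PPARd-bla cells; 5 h preincubation 37 C/5% CO2; compound (DMSO) 37 C; LiveBLAzer B/G FRET substrate 2 h RT; fluorescence intensity.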

[10] = qHTS assay to identify small molecule antagonists of the peroxisome proliferator-activated receptor delta (PPARd) signaling pathway - cell viability counter screen (AID 743213); details: PPARd-bla HEK293H viability, CellTiter-Glo luminescence, 17 h; series mostly up to 62 µM; note: nearly all actives have a fitted effect of over 50% in size
How it was run: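 HEK293H cells with the PPARd UAS-bla reporter, co-treated 17 h at 37 C with compounds and L165041 (300 nM final), were lysed with CellTiter-Glo. Luminescence indicated viable cell content.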

[11] = biological target: Peroxisome proliferator-activated receptor delta (Homo sapiens) (UniProt Q03181); assay: qHTS assay to identify small molecule antagonists of the peroxisome proliferator-activated receptor delta (PPARd) signaling pathway (AID 743215; active = well fitted inhibition curve with a large enough effect in the signal ratio in the repeat runs, not every such curve was filed as active; the % refers to the signal ratio;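 note: cells stimulated with agonist L165041 at 300 nM final during compound exposure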); details: HEK293H PPARd-UAS-bla, beta-lactamase FRET ratio, antagonist, 17 h; series mostly up to 62 µM
How it was run: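 HEK293H UAS-bla, PPARd; agonist L165041 300 nM final with cpd in DMSO; 37 C 17 h; FRET substrate, RT 2 h; fluorescence intensity.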

[12] = qHTS assay to identify small molecule agonists of the farnesoid-X-receptor (FXR) signaling pathway - cell viability counter screen (AID 743218); details: FXR-bla HEK293T viability, CellTiter-Glo luminescence, 16 h; series mostly up to 62.6 µM; note: nearly all actives have a fitted effect of over 45% in size
How it was run: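 Parallel cytotoxicity test: compound-treated (16 h, 37 C) HEK 293T FXR-bla reporter cells were lysed with CellTiter-Glo and luminescence recorded.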

[13] = qHTS assay to identify small molecule antagonists of the farnesoid-X-receptor (FXR) signaling pathway - cell viability counter screen (AID 743221; active = well fitted cell-killing curve with a large enough effect in the repeat runs, not every such curve was filed as active; note: nearly all actives have a fitted effect of over 50% in size); details: FXR-bla HEK293T viability, CellTiter-Glo luminescence, 16 h; series mostly up to 62.6 µM
How it was run: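 GeneBLAzer FXR-UAS-bla HEK 293T cells, compound plus chenodeoxycholic acid (50 uM final), 16 h at 37 C. CellTiter-Glo added to the same wells after the beta-lactamase read; luminescence read after 30 min at room temperature as viability.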

[14] = biological target: Vitamin D3 receptor (Homo sapiens) (UniProt P11473); assay: qHTS assay to identify small molecule agonists of the vitamin D receptor (VDR) signaling pathway (AID 743222; calls by dose curve); details: HEK293T VDR-UAS-bla, beta-lactamase FRET ratio, 16 h; series mostly up to 63.5 µM
How it was run: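 In VDR-bla cells, compound-induced beta-lactamase expression is quantified by FRET substrate fluorescence. Treatment lasts 16 h at 37C; substrate develops 2 h at room temperature.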

[15] = qHTS assay to identify small molecule agonists of the vitamin D receptor (VDR) signaling pathway - cell viability counter screen (AID 743224); details: VDR-bla HEK293T viability, CellTiter-Glo luminescence, 16 h; series mostly up to 62.6 µM; note: nearly all actives have a fitted effect of over 50% in size
How it was run: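 Plated VDR-bla cells (4 h, 37C) received compound, incubated 16 h, then LiveBLAzer substrate 2 h RT; CellTiter-Glo added afterwards, luminescence read at 30 min.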

[16] = qHTS assay to identify small molecule that activate the aryl hydrocarbon receptor (AhR) signaling pathway - cell viability counter screen (AID 743086); details: HepG2-AhR-luc viability, CellTiter-Fluor, 24 h; series mostly up to 70.3 µM;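 note: HepG2 liver cells carrying the AhR DRE luciferase reporter; nearly all actives have a fitted effect of over 45% in size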
How it was run: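 Cytotoxicity counter screen: CellTiter-Fluor signal (30 min, 37 C) in 4000 HepG2 cells/well carrying the DRE-luciferase reporter, following 24 h compound exposure at 37 C.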

[17] = biological target: Peroxisome proliferator-activated receptor gamma (Homo sapiens) (UniProt P37231); assay: qHTS assay to identify small molecule antagonists of the peroxisome proliferator-activated receptor gamma (PPARg) signaling pathway (AID 743191; calls by dose curve; note: nearly all actives have a fitted effect of over 30% in size); details: HEK293H PPARg-UAS-bla, beta-lactamase ratio, antagonist, 17 h; series mostly up to 62.6 µM
How it was run: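 Beta-lactamase reporter under UAS control in HEK293H PPARg-bla cells; compound treatment 17 h at 37C. Read-out: fluorescence intensity after 1 h room-temperature incubation with LiveBLAzer B/G FRET substrate.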

[18] = biological target: Bile acid receptor (Homo sapiens) (UniProt Q96RI1); assay: qHTS assay to identify small molecule antagonists of the farnesoid-X-receptor (FXR) signaling pathway (AID 743217; active = well fitted inhibition curve with a large enough effect in the signal ratio in the repeat runs, not every such curve was filed as active; the % refers to the signal ratio); details: HEK293T FXR-UAS-bla, beta-lactamase ratio, CDCA-stimulated, 16 h; series mostly up to 62.6 µM
How it was run: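 GeneBLAzer FXR-UAS-bla HEK 293T, CDCA-stimulated (50 uM final). Compound treatment 16 h, 37 °C. Detection: beta-lactamase cleavage of B/G FRET substrate, fluorescence.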

[19] = biological target: Bile acid receptor (Homo sapiens) (UniProt Q96RI1); assay: qHTS assay to identify small molecule agonists of the farnesoid-X-receptor (FXR) signaling pathway (AID 743220; active = well fitted activation curve with a large enough effect in the signal ratio in the repeat runs, not every such curve was filed as active; the % refers to the signal ratio); details: HEK293T FXR-UAS-bla, beta-lactamase FRET ratio, 16 h; series mostly up to 62.6 µM
How it was run: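 Beta-lactamase reporter under UAS control in GeneBLAzer FXR HEK 293T cells (5000/well) measured with LiveBLAzer FRET substrate after 2 h at room temperature. Compound exposure lasted 16 h at 37C.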

[20] = biological target: Vitamin D3 receptor (Homo sapiens) (UniProt P11473); assay: qHTS assay to identify small molecule antagonists of the vitamin D receptor (VDR) signaling pathway (AID 743223; active = well fitted inhibition curve with a large enough effect in the signal ratio in the repeat runs, not every such curve was filed as active; the % refers to the signal ratio); details: VDR-UAS-bla HEK293T, beta-lactamase FRET ratio, 16 h; series mostly up to 61 µM
How it was run: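 VDR-bla cells were treated with compound plus 3 nM final 1alpha,25-dihydroxyvitamin D3 for 16 h at 37C. Beta-lactamase reporter read by B/G FRET substrate fluorescence after 2 h at room temperature. qHTS format.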

Measured: Potency

Chain of Bile acid receptor (Homo sapiens) (Q96RI1 whole entry, looked up): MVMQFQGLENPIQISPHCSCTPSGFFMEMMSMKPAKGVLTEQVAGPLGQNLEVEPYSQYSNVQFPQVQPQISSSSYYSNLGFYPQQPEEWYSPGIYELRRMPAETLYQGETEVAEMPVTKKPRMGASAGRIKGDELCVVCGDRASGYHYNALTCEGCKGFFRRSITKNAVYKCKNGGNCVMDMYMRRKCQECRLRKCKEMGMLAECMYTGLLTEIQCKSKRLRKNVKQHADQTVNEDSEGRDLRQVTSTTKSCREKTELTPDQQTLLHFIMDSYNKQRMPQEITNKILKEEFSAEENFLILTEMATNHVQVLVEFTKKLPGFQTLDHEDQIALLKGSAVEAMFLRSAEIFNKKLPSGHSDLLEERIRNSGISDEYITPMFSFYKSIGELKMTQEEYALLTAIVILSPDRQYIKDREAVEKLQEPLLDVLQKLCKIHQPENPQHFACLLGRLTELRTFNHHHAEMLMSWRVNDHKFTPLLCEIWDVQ
Chain of Peroxisome proliferator-activated receptor delta (Homo sapiens) (Q03181 whole entry, looked up): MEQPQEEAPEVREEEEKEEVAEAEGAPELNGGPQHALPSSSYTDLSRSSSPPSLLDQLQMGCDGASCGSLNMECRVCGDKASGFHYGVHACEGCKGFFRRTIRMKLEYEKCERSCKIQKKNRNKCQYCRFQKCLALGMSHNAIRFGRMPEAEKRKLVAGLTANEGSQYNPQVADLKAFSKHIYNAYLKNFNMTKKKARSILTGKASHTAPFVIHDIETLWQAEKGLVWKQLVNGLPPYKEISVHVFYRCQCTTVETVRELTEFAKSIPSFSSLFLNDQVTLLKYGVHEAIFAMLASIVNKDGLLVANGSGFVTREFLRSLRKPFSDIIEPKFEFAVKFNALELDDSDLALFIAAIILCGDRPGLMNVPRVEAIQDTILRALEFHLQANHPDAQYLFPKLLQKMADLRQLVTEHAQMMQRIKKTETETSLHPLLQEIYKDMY
Chain of Vitamin D3 receptor (Homo sapiens) (P11473 whole entry, looked up): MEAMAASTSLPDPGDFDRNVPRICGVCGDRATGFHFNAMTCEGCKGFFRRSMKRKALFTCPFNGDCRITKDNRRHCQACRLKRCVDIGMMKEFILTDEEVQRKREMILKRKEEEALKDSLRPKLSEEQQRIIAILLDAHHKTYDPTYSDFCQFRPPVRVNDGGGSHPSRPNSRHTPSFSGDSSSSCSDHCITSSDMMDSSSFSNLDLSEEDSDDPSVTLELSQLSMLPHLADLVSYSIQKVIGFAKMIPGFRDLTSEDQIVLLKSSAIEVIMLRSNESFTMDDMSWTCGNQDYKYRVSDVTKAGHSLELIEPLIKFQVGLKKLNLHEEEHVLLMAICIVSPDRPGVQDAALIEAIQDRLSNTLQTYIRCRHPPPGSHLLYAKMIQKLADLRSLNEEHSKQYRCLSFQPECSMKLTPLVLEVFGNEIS
Chain of Aryl hydrocarbon receptor (Homo sapiens) (P35869 whole entry, looked up): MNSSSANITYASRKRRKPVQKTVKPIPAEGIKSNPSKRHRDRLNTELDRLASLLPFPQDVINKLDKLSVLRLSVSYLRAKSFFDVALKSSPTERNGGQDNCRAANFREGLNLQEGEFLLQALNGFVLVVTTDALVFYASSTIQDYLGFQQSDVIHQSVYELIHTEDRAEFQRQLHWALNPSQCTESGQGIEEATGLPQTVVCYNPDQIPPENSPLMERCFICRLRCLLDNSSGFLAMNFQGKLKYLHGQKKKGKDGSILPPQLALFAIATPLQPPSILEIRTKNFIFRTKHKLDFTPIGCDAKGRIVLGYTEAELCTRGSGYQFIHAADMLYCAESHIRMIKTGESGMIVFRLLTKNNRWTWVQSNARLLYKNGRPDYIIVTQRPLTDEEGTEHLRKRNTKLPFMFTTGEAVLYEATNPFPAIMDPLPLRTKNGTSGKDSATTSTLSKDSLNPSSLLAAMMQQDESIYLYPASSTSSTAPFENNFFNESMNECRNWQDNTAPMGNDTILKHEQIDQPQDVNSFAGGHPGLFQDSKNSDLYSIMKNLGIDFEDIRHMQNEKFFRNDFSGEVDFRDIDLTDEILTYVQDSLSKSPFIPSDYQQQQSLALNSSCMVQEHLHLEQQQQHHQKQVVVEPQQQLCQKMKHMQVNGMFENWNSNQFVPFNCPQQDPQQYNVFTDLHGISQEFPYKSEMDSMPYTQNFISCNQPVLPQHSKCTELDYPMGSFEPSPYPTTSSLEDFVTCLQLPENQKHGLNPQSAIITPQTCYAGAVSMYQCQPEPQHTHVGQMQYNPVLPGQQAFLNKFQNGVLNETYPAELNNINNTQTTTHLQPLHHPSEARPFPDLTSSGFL
Chain of Peroxisome proliferator-activated receptor gamma (Homo sapiens) (P37231 whole entry, looked up): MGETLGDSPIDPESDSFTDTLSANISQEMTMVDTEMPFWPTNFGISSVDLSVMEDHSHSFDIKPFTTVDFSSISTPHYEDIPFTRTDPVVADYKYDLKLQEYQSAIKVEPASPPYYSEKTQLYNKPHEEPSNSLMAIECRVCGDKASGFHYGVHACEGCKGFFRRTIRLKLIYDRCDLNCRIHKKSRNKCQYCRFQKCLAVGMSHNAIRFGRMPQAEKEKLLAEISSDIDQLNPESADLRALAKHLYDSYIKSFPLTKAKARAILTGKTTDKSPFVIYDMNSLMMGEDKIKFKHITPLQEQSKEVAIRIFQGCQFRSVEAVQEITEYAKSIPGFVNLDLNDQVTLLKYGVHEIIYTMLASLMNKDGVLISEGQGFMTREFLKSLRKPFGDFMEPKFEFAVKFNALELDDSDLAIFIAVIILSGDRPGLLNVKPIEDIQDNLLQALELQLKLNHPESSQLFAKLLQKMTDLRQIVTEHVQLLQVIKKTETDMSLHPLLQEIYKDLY

Cc1ccc(O)c(C(=O)c2ccccc2)c1
not listed: [16] | [17] | [18] | [19] | [20]
inactive: all other assays above

CC(C)C[P+](C)(CC(C)C)CC(C)C
not listed: [1] | [7]
inactive: all other assays above

O=C[C@@H](O)[C@H](O)[C@H](O)CO
inactive: [1] | [2] | [3] | [5] | [6] | [7] | [9] | [10] | [12] | [13] | [15]

COC(C)(C)CC(C)=O
not listed: [8] | [10] | [11] | [12] | [16] | [17] | [20]
inactive: all other assays above

CCCCCC(=O)CC
not listed: [6] | [11] | [16] | [17]
inactive: all other assays above

CCCC(=O)OC
not listed: [1] | [9] | [11] | [18] | [19]
inactive: all other assays above

CCO[Si](CC(C)C)(OCC)OCC
not listed: [2] | [3] | [4] | [8] | [10] | [15] | [16]
inactive: all other assays above

O=C(c1ccccc1)c1cccc(O)c1
not listed: [3] | [4] | [11] | [16] | [17] | [18] | [19]
inactive: all other assays above

NC[C@H]1O[C@H](O[C@H]2[C@H](O)[C@@H](O[C@H]3O[C@H](CO)[C@@H](O)[C@H](N)[C@H]3O)[C@H](N)C[C@@H]2N)[C@H](N)[C@@H](O)[C@@H]1O
not listed: [7] | [9] | [11] | [16] | [18] | [19]
inactive: all other assays above

C[n+]1ccccc1/C=N/O
not listed: [1] | [10] | [18] | [19]
inactive: all other assays above

CC/C=C/CCCCCCCCCCOC(C)=O
not listed: [3] | [8] | [11] | [13] | [16] | [17] | [18] | [19]
inactive: all other assays above

CCCCCCCOC(C)=O
not listed: [1] | [6] | [10] | [12] | [18] | [19] | [20]
inactive: all other assays above

CC(C)(C)C(=O)CC(=O)C(C)(C)C
not listed: [4] | [7] | [8] | [9] | [10] | [11] | [16]
inactive: all other assays above

O=C(O)CCC(=O)Nc1ccc(S(=O)(=O)Nc2nccs2)cc1
not listed: [6] | [16] | [19]
inactive: all other assays above

CCCCCCCC(=O)N(C)C
not listed: [1] | [4] | [10] | [13] | [18] | [19]
inactive: all other assays above

O=C(O)Cc1ccccc1Oc1ccc(Cl)cc1Cl
inactive: [2] | [3] | [5] | [6] | [7] | [8] | [10] | [18] | [12] | [19] | [15]

N#Cc1cc(NC(=O)C(=O)O)c(Cl)c(NC(=O)C(=O)O)c1
not listed: [1] | [2] | [11] | [16] | [18] | [19]
inactive: all other assays above
